Screening data (PubChem)
cardiac RTF act: cardiac RTF calcium sensitization; P19429+P45379; IANBD-labeled TnC RTF fluorescence at EC20 calcium; 0% EC20 calcium, 100% full calcium; activation, % at 7.2 µM; hit rate 0.24% among 340,000; AID 493008;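 active = activation above the mean over all tested compounds plus 3 SD, cut at about 30% in these data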;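 note: rise in fluorescence read as greater calcium sensitivity of cardiac thin filaments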
RTF Ca sens inh: cardiac RTF calcium desensitization. P19429+P45379. IANBD-labeled cardiac RTF, Ca2+ fluorescence. inhibition, % at 7.15 µM. hit rate 0.12% among 340,000. AID 493244;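 active = inhibition above the mean inhibition of all tested compounds plus 3 SD, cut at about 17% in these data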;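 note: assay run at fixed EC70 calcium of 1.6 mM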
LANA DNA inh: inhibitors of KSHV LANA C-terminal domain DNA binding; MBP-C-LANA/FAM-LBS DNA binding, fluorescence polarization; inhibition, % at 9 µM; hit rate 0.078% among 340,000;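 active = highest replicate inhibition at or above 60% at 9 µM, even if other replicates fall short; inactive = all replicates below 60% inhibition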
Keap1 Nrf2 FP: inhibitors of human Keap1-Nrf2 protein-protein interaction; Q14145; Keap1 Kelch-Nrf2 peptide fluorescence polarization, 1536-well; inhibition, % at 9.4 µM; hit rate 0.15% among 340,000; in the data active = inhibition above about 12%;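 note: human Keap1 Kelch domain with fluorescein labeled Nrf2 9mer peptide probe; higher means more block of Keap1 binding to Nrf2 peptide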
Target sequence (Q14145 whole entry, looked up, the tested form may be a part): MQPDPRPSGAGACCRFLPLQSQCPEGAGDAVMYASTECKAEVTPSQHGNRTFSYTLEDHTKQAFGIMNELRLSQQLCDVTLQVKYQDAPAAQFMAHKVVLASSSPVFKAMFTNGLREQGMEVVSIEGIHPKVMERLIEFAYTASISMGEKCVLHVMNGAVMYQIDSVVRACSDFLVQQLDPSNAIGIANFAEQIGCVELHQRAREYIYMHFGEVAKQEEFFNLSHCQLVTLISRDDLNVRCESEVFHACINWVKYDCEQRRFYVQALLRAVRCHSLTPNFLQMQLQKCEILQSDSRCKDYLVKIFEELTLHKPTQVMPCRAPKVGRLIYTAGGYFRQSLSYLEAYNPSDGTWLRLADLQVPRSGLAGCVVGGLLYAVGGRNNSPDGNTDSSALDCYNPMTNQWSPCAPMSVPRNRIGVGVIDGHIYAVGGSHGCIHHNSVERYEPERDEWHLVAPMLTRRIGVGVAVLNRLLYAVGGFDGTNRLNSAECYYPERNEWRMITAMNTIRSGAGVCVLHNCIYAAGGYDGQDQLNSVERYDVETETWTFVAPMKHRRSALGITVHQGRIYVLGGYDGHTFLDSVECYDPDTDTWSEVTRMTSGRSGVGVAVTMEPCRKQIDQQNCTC
Large screens that a line does not name were inactive. Only some compounds are listed: those with a hit (about 0.5% of all), similar ones and a draw of the others.

CN1CCS/C1=C\C=C1/SC(=S)N(CC(=O)O)C1=O	cardiac RTF act 268
CC(=O)Oc1ccc2c(=O)c(Oc3ccccc3)coc2c1OC(C)=O	none
N=C1/C(=C\c2coc3ccc(O)cc3c2=O)C(=O)N=C2SC=CN12	cardiac RTF act 152
O/N=C\c1ccc2noc(-c3ccc(Cl)cc3)c2c1	none
Cc1cc(O)c(CN(C)C)c2c1C(=O)/C(=C/c1ccco1)O2	cardiac RTF act 36
Cc1cc(C)n2nc(C)c(Br)c2n1	none
CN(C)c1ccc(/C=C/C(=O)c2ccc3c(c2)OCO3)cc1	cardiac RTF act 92
COc1ccc(S(=O)(=O)Cc2ccc(C(=O)NC(C)C)o2)cc1	none
COc1cc(OC)c(NC(=O)c2sc3ncn(CC(=O)N4CCOCC4)c(=O)c3c2C)cc1Cl	none
Oc1c(Br)cc(/C=N/n2c(-c3ccccc3)n[nH]c2=S)cc1Br	none
N#C/C(=C\c1ccc(N2CCOCC2)o1)c1nc2ccccc2[nH]1	cardiac RTF act 259
S=c1c2c(nc3nc[nH]n13)CCC2	LANA DNA inh 63
COc1ccc2c(c1)O/C(=C\c1ccco1)C2=O	none
CCn1c(=N)n(CC(O)c2ccco2)c2ccccc21 (stereo unspecified)	none
COc1ccc(CCNC(=O)c2c(N)no[n+]2[O-])cc1OC	LANA DNA inh 80
C[n+]1c2cc(N)ccc2cc2ccc(N)cc21	cardiac RTF act active, LANA DNA inh 195, Keap1 Nrf2 FP active
CC(NC(=O)C1CCN(C(=O)c2ccc(F)cc2)CC1)c1ccc(-n2ccnc2)cc1 (stereo unspecified)	none
CCOC(=O)/C(C#N)=C\C=C1C=CN(C)C=C1	cardiac RTF act 59
Cc1c(Br)c([N+](=O)[O-])nn1CC(=O)Nc1ccc2nc3n(c(=O)c2c1)CCCC3	none
CC1CCc2c(nc3nc[nH]n3c2=O)C1 (stereo unspecified)	none
Cc1nc(-n2[nH]c3c(c2=O)CCCC3)[nH]c(=O)c1Cc1ccccc1	cardiac RTF act 33
CC(=O)N1C(=O)C(=C2C=C(C)OC(C)=C2)c2ccccc21	cardiac RTF act 66
CN(C)c1ccc(/C=C/C(=O)c2ccc(O)cc2)cc1	cardiac RTF act 72
COc1cccc2cc(-c3nc4ccccc4[nH]3)c(=O)oc12	none
COc1ccc(CNC(=O)COC(=O)c2ccc(S(=O)(=O)NCc3ccco3)cc2)cc1	none
COc1cc([C@@H]2[C@H]3CN(C)CC=C3C(C#N)=C(N)C2(C#N)C#N)cc2c1OCO2	none
O=C1NC(=O)/C(=C\c2ccc(Cl)cc2Cl)N1	none
CS(=O)(=O)Nc1nc2n(n1)C(c1ccccc1)C=C(c1ccc(Br)cc1)N2 (stereo unspecified)	cardiac RTF act 82, LANA DNA inh 74, Keap1 Nrf2 FP 35
CCOC(=O)/C(=C\c1ccc(N2CCC(c3ccccc3)=N2)cc1)C(C)=O	cardiac RTF act 72
CCN(CC)c1ccc(/C=C(\C#N)C(N)=S)cc1	cardiac RTF act 200
CCN(CC)S(=O)(=O)c1ccc(OCC(=O)NC(=O)Cc2ccccc2)c([N+](=O)[O-])c1	none
Cc1cc2oc(=O)cc(-c3cc4ccccc4o3)c2cc1O	none
O=C(CSc1nnc(CNC(=O)c2ccco2)o1)Nc1ccccc1F	none
CC(=O)OCCn1c2nc(=O)[nH]c(=O)c-2nc2cc(C)c(C)cc21	cardiac RTF act active, LANA DNA inh 163, Keap1 Nrf2 FP 156
CCOC(=O)c1ccc(-c2cc(C)no2)[nH]1	none
CCCN(C(=O)C1CCN(S(=O)(=O)c2ccc(OC)c(OC)c2)CC1)C1CCS(=O)(=O)C1 (stereo unspecified)	none
Oc1c(Br)cc(/C=N/n2c(-c3ccccc3)n[nH]c2=S)c(O)c1Br	Keap1 Nrf2 FP 24
CSC1=NSC2=NC(=O)/C(=C\c3coc4ccccc4c3=O)C(=N)N12	cardiac RTF act 193
N=C1/C(=C\c2coc3ccccc3c2=O)C(=O)N=C2SC(c3ccncc3)=NN12	cardiac RTF act 92
CCOC(=O)/C(C#N)=C\c1ccc(CC)s1	none
CN1CCN(c2nc3c(c(=O)n(C)c(=O)n3C)n2Cc2ccccc2F)CC1	cardiac RTF act 52
Nc1c(C(=O)c2ccc(Cl)cc2)sc2nsc(SCCN3CCOCC3)c12	cardiac RTF act 33
Cc1ccsc1C1C=C(c2cccc(Br)c2)Nc2ncnn21 (stereo unspecified)	cardiac RTF act 46
CC(=O)OCCn1c(C)[n+](CCOC(C)=O)c2cc(Cl)c(Cl)cc21	none
O=C1c2cccc3c(N4CCCCC4)ccc(c23)C(=O)N1CCO	cardiac RTF act 76
CS(=O)(=O)c1ccc(Cl)c(NC(=O)COC(=O)c2ccc(F)cc2Cl)c1	LANA DNA inh 71
COc1ccc(S(=O)(=O)N(CC(=O)N/N=C/c2cccs2)c2cc(C)cc(C)c2)cc1OC	none
Brc1ccc(-c2cnnc(N3CCCC3)n2)cc1	cardiac RTF act 79
O=S(=O)(O)c1cc(O)c2c(O)c(N=Nc3cc(Cl)ccc3O)c(S(=O)(=O)O)cc2c1	RTF Ca sens inh 27
COc1cc(/C=C(\C#N)c2nc3ccccc3s2)ccc1OCC(=O)Nc1ccccc1	cardiac RTF act 34
O=C1c2ccccc2C(=O)c2c(O)c(O)cc(O)c21	none
Cn1c(=O)c2c(nc(N3CCc4ccccc4C3)n2Cc2ccccc2F)n(C)c1=O	none
COc1ccc(C(=O)/C=C/c2ccc(N(C)C)cc2)c(OC)c1	cardiac RTF act 81
CN1C(=O)/C(=C/c2coc3ccc(O)cc3c2=O)SC1=S	none
O=C1/C(=C/c2cccc(F)c2)Oc2cc(O)ccc21	cardiac RTF act 49
Cc1cc(C)n2nc3nc4c(cc3c2n1)CCCC4	cardiac RTF act 31
CCN1C(=O)/C(=C/C=C2/SCCN2C)SC1=S	cardiac RTF act 136
CCN1/C(=C/C=C/c2sc3ccccc3[n+]2CC)Sc2ccccc21	none
CN1C=CC=C/C1=C1\SC(=S)N(CC(=O)O)C1=O	none
Cc1sc2ccccc2[n+]1CC(=O)O	none
CC(C)OC(=O)CC1C(=O)NCCN1C(=S)NC(=O)c1cccs1 (stereo unspecified)	none
Nc1nnnn1/N=C/c1cc(Cl)cc(Cl)c1O	cardiac RTF act 32
Cc1cc(Cl)ccc1NNC(=O)c1cccs1	none
CCN1C(=O)/C(=C/C=C2/Sc3ccccc3N2CCO)SC1=S	none
O=C(CSC1=NNC(c2ccccn2)S1)Nc1ccccc1 (stereo unspecified)	none
Clc1ccccc1N=Nc1ccccn1	Keap1 Nrf2 FP 14
CC1=CC(=C2C(=O)c3ccccc3C2=O)C=C(C)O1	none
